Screening data from PubChem BioAssay.
CHT allo act: allosterically activates the human high affinity choline transporter. B-score at 10 µM. CHT-expressing cells, membrane potential dye, choline EC20; stronger effect = higher value; LV-AA mutant CHT in HEK293 cells. 310,000 tested, 0.49% active. Q9GZV3;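 active = initial fluorescence not abnormally high and integrated response B-score, plate-corrected, over 3 SD above library mean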
Target sequence (Q9GZV3 whole entry, looked up): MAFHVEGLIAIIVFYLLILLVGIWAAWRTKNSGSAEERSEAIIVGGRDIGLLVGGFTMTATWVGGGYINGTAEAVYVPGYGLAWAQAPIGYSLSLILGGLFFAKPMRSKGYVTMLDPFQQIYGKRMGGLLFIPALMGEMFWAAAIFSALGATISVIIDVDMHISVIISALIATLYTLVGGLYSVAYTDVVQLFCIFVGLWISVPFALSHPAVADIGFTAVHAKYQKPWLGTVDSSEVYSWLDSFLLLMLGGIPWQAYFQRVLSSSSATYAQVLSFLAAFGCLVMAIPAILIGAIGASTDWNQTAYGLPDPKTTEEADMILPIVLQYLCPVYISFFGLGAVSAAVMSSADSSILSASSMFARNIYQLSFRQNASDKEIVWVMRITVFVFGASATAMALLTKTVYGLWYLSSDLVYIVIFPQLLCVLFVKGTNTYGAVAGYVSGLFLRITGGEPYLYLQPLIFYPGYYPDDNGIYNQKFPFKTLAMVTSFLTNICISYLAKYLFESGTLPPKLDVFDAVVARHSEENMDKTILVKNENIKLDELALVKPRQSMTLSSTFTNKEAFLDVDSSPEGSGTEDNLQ
CHT block: inhibits the human high affinity choline transporter | Q9GZV3 | CHT-expressing cells, membrane potential dye, choline response; stronger effect = lower value | B-score at 10 µM | 310,000 tested, 0.86% active | AID 488975;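 active = B-score over 3 SD under the library average, and starting fluorescence ratio not unusually high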;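 also: choline stimulus applied at its EC90 after an EC20 pre-addition; B-score computed on integrated fluorescence ratio after choline addition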
TAG inh: reduces triacylglycerol accumulation in H9c2 cells | Nile Red lipid (TAG) fluorescence; cells loaded with 200 µM oleic acid | inhibition, % at 12.5 µM | 230,000 tested, 0.66% active | AID 651582;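 active = pattern-corrected inhibition of lipid staining of at least 50% with the nuclear-stain viability signal not falling by more than 50%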;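 also: 0% = DMSO wells and 100% = triacsin C control wells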
Kir21 block: Kir2.1 (mouse) channel inhibition; P35561; HEK293-Kir2.1, FluxOR thallium flux fluorescence; stronger effect = lower value; B-score at 10 µM; 310,000 tested, 0.85% active;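 active = fluorescence ratio B-score at or below minus 3 SD of library scores, with starting-brightness B-score within 2 SD, cut at about -4.2 in these data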;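 also: channel flux triggered by added potassium and thallium sulfate stimulus; B-score of peak minus minimum fluorescence over baseline after thallium stimulus; more negative B-score means stronger Kir2.1 block with less thallium influx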
CHT inh conf: human CHT inhibition, confirmatory screen; shares compounds with CHT block; CHT-expressing cells, choline membrane potential dye; LV-to-AA substituted CHT, HEK293 cells; CHT activity remaining % of control (stronger effect = lower value), % at 10 µM; 2,400 tested, 70% active; AID 493221;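 active = choline transporter activity left, mean of duplicates at 10 µM, below buffer-only control mean minus 3 SD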;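 also: depolarization triggered by choline at its EC90 following an EC20 pre-addition; 0% = hemicholinium-3 full block and 100% = buffer-only control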
HEK293 CHT ctr: CHT inhibitor counter-screen hit in parental HEK293 cells; 2,400 tested, 4% active; membrane potential ratio readout (active if shifted either direction beyond buffer ±3SD; no single direction) at 10 µM; shares compounds with CHT block; membrane potential dye, choline response; active = decrease or increase beyond buffer ±3SD;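 also: parental cells lack the transporter so any hit is non-specific; ratio is peak minus trough fluorescence over baseline after EC90 choline challenge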
The depositor's hits bear a star; i = inactive; . = not tested or not shown. This is a sample that favours compounds with a hit; in the whole collection about 2% have one here.

SMILES	CHT allo act	CHT block	TAG inh	Kir21 block	CHT inh conf	HEK293 CHT ctr
CCN1CCN(C(=O)CCc2nc3ccccc3n2-c2ccccc2)CC1	i	-6.08*	.	-0.87	40.0%*	i
N#Cc1ccc(C2=NC(C(F)(F)F)(C(F)(F)F)c3c(n(Cc4ccco4)c(=O)[nH]c3=O)N2)cc1	i	-10.8*	.	0.47	56.5%*	i
c1ccc(OCCCc2nc(-c3ccncc3)no2)cc1	i	i	.	-0.01	58.8%*	-8.43*
O=C(COc1ccccc1)NCC(=O)N/N=C/c1ccc(Br)cc1	i	i	13.5	-1.88	.	.
O=P(CCCCCCCCCP(=O)(c1ccccc1)c1ccccc1)(c1ccccc1)c1ccccc1	i	i	-53.1	1.19	.	.
O=c1c2ccccc2oc2nc(-c3cccs3)n(CCc3ccccc3)c(=O)c12	i	i	.	-0.08	.	.
O=S(=O)(NCCNc1ncc(C(F)(F)F)cc1Cl)C(F)(F)F	i	-9.61*	-7.0	-0.02	42.0%*	i
Cc1ccc(Nc2nnc(-c3ccc(N4CCOCC4)c([N+](=O)[O-])c3)c3ccccc23)cc1	i	-5.39*	10.9	-0.05	59.0%*	i
O=C(NC1CCCC1)c1ccc(S(=O)(=O)N2CCCC2)cc1	i	i	.	0.78	.	.
O=C(CN1C(=O)S/C(=C\c2cccc(Cl)c2)C1=O)NCCCn1ccnc1	i	-5.85*	.	-1.37	55.9%*	i
Cc1ccc(S(=O)(=O)N2CCCC2CNC(=O)c2ccc3c(c2)OCO3)cc1 (stereo unspecified)	i	i	-4.0	2.88	.	.
O=C(c1cccc(Cl)c1)N1CCC(c2nc3ccccc3[nH]2)CC1	i	i	6.0	0.29	.	.
COc1cccc(CNc2ccc(N3CCCCC3)cc2)c1OC	i	-14.5*	.	.	12.2%*	i
CC(NC(=O)c1cccc(OC2CCN(C(=O)C3CC3)CC2)c1)c1ccc(F)cc1 (stereo unspecified)	i	-6.28*	.	-0.09	37.6%*	i
CCCn1nc([N+](=O)[O-])c(C(C#N)c2nc3ccccc3o2)c(Cl)c1=O (stereo unspecified)	i	-12.4*	.	-0.72	16.4%*	i
CN(C)C(=O)c1ccc(NC(=O)c2sccc2-c2ccccc2)cc1	i	i	-0.9	-0.29	.	.
Cc1csc(N(C(=O)Cc2ccccc2F)c2ccccc2)n1	i	i	.	-1.55	.	.
Cn1c(=O)c2c(ncn2CCNC2=NCCCCC2)n(C)c1=O	i	i	6.3	-0.09	.	.
COC(=O)c1noc(-c2ccc(OC)cc2)n1	i	i	7.6	0.08	.	.
CCCn1c2ccccc2c2cnn(CC(=O)NCCCN3CCN(c4ccccc4)CC3)c(=O)c21	i	-9.93*	.	-4.57*	22.9%*	i
O=S(=O)(NCC1(N2CCOCC2)CCCCC1)c1ccc(F)c(F)c1F	i	i	-8.2	-0.96	.	.
CC(Cc1ccccc1)NC(=O)CC(c1ccccc1)c1ccccc1O (stereo unspecified)	i	i	.	-1.05	.	.
CC(C)(C)n1nnnc1C(c1ccc2ncccc2c1)N1CCC(O)CC1 (stereo unspecified)	i	-5.26*	3.4	0.56	i	i
CCCCOc1ccc(CN2CCSCC2)cc1	i	i	.	0.62	.	.
Cn1nc([N+](=O)[O-])c(C(C#N)c2ccccn2)c(Cl)c1=O (stereo unspecified)	i	i	.	-2.97	.	.
SMILES	CHT allo act	CHT block	TAG inh	Kir21 block	CHT inh conf	HEK293 CHT ctr
C=CCSc1nsc(NC(=O)Nc2ccc(F)cc2)n1	i	-7.79*	-10.9	-2.03	i	i
Cc1cc(C)cc(NC(=O)C(c2ccccc2)N2CCN(CC(=O)NC3CC3)CC2)c1 (stereo unspecified)	.	.	5.0	.	.	.
O=C(NCCC1CCCCN1S(=O)(=O)c1ccccc1)C(=O)NCc1ccccn1 (stereo unspecified)	i	i	27.3	0.68	.	.
C=CCn1c(SCc2ccccc2C#N)nnc1-c1ccccc1O	i	-6.34*	17.7	-3.47	i	i
CC(C)N(C(=O)Cn1cc(SCC(N)=O)c2ccccc21)C(C)C	i	i	-4.7	-0.25	.	.
O=C(NC1CCCC1)c1ccc(COc2ccccc2Br)o1	i	-5.14*	.	0.04	i	i
Fc1ccc(COc2cccc(CNCc3ccncc3)c2)cc1	i	i	-32.3	-0.76	.	.
CC(C)NC[C@H](O)c1ccc(O)c(O)c1	i	i	-2.2	.	39.0%*	i
N=C(N)SCc1ccccn1	i	-5.94*	.	-0.29	33.4%*	i
O=c1[nH]c2cccc(Cl)c2c2ccccc12	.	.	-4.3	.	.	.
C=CCc1ccc(O)c(-c2cc(CC=C)ccc2O)c1	i	-9.85*	.	-4.11	36.4%*	i
CCOC(=O)c1ccccc1Nc1cn(C(C)=O)c2ccccc12	i	i	36.9	-1.11	.	.
Cc1ccc(C)c(S(=O)(=O)C(C#N)c2nc3ccccc3nc2N2CC(C)OC(C)C2)c1 (stereo unspecified)	i	-8.15*	-13.0	0.37	41.3%*	i
Cc1ccc(S(=O)(=O)N2CCCCC2)cc1NC(=O)c1cc(F)c(F)c(F)c1F	.	.	-23.3	.	.	.
COC(=O)c1ccc(CSC2=NC[C@@H]3[C@@H]4C(=O)N(Cc5ccccc5)C(=O)[C@@H]4[C@](C)(C(=O)OC)N23)cc1	.	.	5.3	.	.	.
CS(=O)(=O)N(CC(=O)N1CCc2ccccc2C1)c1ccccc1Br	i	i	.	-0.64	.	.
CCc1ccccc1NS(=O)(=O)c1ccc2[nH]cc(C(=O)NCC3CCCO3)c(=O)c2c1 (stereo unspecified)	i	i	-1.5	-0.03	.	.
CC(=O)N(Cc1ccco1)C1(C(=O)NC2CCCCC2)CCCCC1	i	i	-9.0	-2.27	.	.
O=C(C1Cc2ccccc2CN1S(=O)(=O)c1ccc(F)cc1)N1CCCCC1 (stereo unspecified)	i	-6.29*	.	-1.41	3.1%*	i
Cc1onc(-c2ccccc2)c1C(=O)N1CCC(CO)(Cc2ccccc2)CC1	i	i	.	-0.06	.	.
CCCCNc1ncnc2c1cnn2-c1ccccc1	i	-5.39*	.	0.64	i	i
CN(Cc1ccccc1)c1nc(N)nc(Cl)c1C=O	i	-5.52*	6.2	-0.62	33.5%*	i
O=C(O)c1cc([N+](=O)[O-])ccc1NCc1ccccc1Cl	i	-5.58*	4.9	1.6	i	i
N#Cc1c(C(F)(F)F)cc(-c2cccc(Cl)c2)[nH]c1=O	i	-5.15*	-21.5	-0.2	i	i
